The source of these data is PubChem BioAssay (NCI).

This is part of a sample that, as a whole, favours compounds with a hit. Of some 83,000 tested, about 20% had one in any assay.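 Results are percent growth after 48 hours of single-concentration exposure. 100 means growth as in untreated cells, lower positive values show inhibition; negative values down to -100 show cell death.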 Activity calls are given as the source filed them.

This test has as its system SK-MEL-2 melanoma. Nature of the test: NCI-60 one-dose screen, 48 h (100 = growth as untreated, 0 = no growth, -100 = all killed). To be noted: 10 µM unless noted. Here is the method: Growth inhibition of the SK-MEL-2 human tumor cell line is measured as a screen for anti-cancer activity. Cells are grown in 96 well plates and exposed to the test compound for 48 hours. Compounds are tested at a single concentration, which is 10^-5 M for most compounds. The reported endpoint is percent growth (GI% or GIPRCNT), where numbers from 0 - 100% represent growth inhibition, and numbers from -100% - 0 represent cell death. For example, a value of 40 represents 60% growth inhibition. A value of 0 means no net growth occurred over the course of the experiment. A value of -40 indicates 40% of cells at the beginning of the experiment died by the end of the experiment. A value of -100 means all cells are dead at the end of the experiment.
NCI-60 Human Tumor Cell Lines Screen was performed using the standard one-dose NCI protocol, which is described in more detail at https://dtp.cancer.gov/discovery_development/nci-60/default.htm.
Compounds with GIPRCNT values below 10 were considered active. Activity score was based on GIPRCNT using the following formula: […]
Score is 0 for GIPRCNT values of 100 or above, 50 for GIPRCNT values of 0, and 100 for GIPRCNT values of -100.
For `C[C@@H](Nc1c(C#N)cnc2ccc(-c3cnc(N)nc3)cc12)c1ccccc1`, the growth was -42.5% (active). Consider `CCCCN1C(=O)/C(=c2\sc3n(c2=O)C2C(NN=3)N(CC)C(=O)N2CC)c2cc(Cl)ccc21` (stereo not given), for which the growth was 79.9% (inactive). As to `C#Cc1nc(C2=C(C)C(=O)/C(=N/OC(C)=O)C2)cs1`, the growth was 96.9% (inactive). As to `COc1ccc(N/N=C/c2c(-c3ccc(S(C)(=O)=O)cc3)nc3ccccn23)cc1`, the growth was 53.8% (inactive). For the molecule `CS(=O)(=O)c1ccc(-c2nc3ccccn3c2-c2nc3ccc([N+](=O)[O-])cc3[nH]2)cc1`, the growth was 105% (inactive). `CC1=C(C)C(=O)C(Nc2ccccc2)=C(Cl)C1=O`: the growth is 85.5% (inactive). As for `N[C@@H](Cc1cn(-c2c3ccccc3nc3ccccc23)nn1)C(=O)O`, the growth is 130% (inactive). For `COc1ccc(/C=C2\SC(=Nc3cc(C)on3)NC2=O)cc1`, the growth was 115% (inactive).

On to `Cc1ccc(C(=O)Nc2cccc(C(F)(F)F)c2)cc1Nc1nc(-c2cnccn2)nc2c1cnn2C`, for which the growth is -4.36% (active).

For the molecule `CC(C)(C)OC(=O)N1C(=O)c2c(c3c4ccccc4[nH]c3c3ccc4ccccc4c23)C1=O`, the growth was 42.7% (inactive). For the molecule `CCOC(=O)c1c(NC(=O)c2cccc(C(F)(F)F)c2)sc2cc(O)ccc12`, the growth was 100% (inactive). Regarding `CN(C)c1ccc(/C=C2\Cc3c(F)ccc(Br)c3C2=O)cc1`, the growth is 108% (inactive). With `O=C1Nc2cc(Cl)ccc2/C1=C\c1ccc(OCc2ccc([N+](=O)[O-])cc2)cc1`, the growth was 101% (inactive).

In the case of `CCN1CCN(/C(=N\c2sc(-c3ccccc3)nc2-c2ccccc2)c2ccccc2)CC1`, the growth is 102% (inactive).

As to `N#Cc1nc(-c2ccccc2)oc1N1CCC(CO)C1` (stereo not given), the growth was 127% (inactive). As to `O=C(CN1CCOCC1)NNc1ncnc2ccccc12`, the growth was 96.3% (inactive). As to `O=C(CSc1nc2sc3c(c2c(=O)n1-c1ccc(Cl)cc1)CCCC3)NNC(=O)Nc1cccc(C(F)(F)F)c1`, the growth was -8.08% (active).

On to `C#Cc1nc(C2=C(C)C(O)CC2)cs1` (stereo not given), for which the growth is 117% (inactive). For `CS(=O)(=O)c1ccc(-n2cc(/C=C/C(=O)c3ccc(NC(=O)CO[N+](=O)[O-])cc3)c(-c3ccc(Cl)cc3)n2)cc1`, the growth is 94.9% (inactive). `Clc1ccc2c(NCCCN3CCOCC3)c3oc4ccccc4c3nc2c1`: the growth is 81.3% (inactive).

Regarding `CS(=O)(=O)c1ccc(-c2nc3ccccn3c2C=Nc2ccc(Cl)cc2)cc1`, the growth was 107% (inactive). For `COc1ccc(-c2csc(N/N=C/c3c(-c4ccc(S(C)(=O)=O)cc4)nc4ccccn34)n2)cc1` the value was 114% (inactive); for `OC1CCN(CCCOc2c3ccccc3nc3c2oc2ccccc23)CC1`, -62.4% (active); for `CSCCC(C(=O)O)N1C(=O)/C(=C/c2ccc(O)c(O)c2)SC1=S` (stereo not given), 133% (inactive).

Consider `CNC(=O)c1cc(-c2ccc(NC(=O)Nc3ccc(N4CCOCC4)c(C(F)(F)F)c3)cc2)nc2cccnc12`, for which the growth was 67.8% (inactive). As for `Cc1nc(-c2cc3ccccc3oc2=O)ccc1C(=O)/C=C/c1ccc(N2CCOCC2)cc1`, the figure is 91.4% (inactive); as for `[Cl][Ru].c1ccc(-c2cccc(-c3ccccn3)n2)nc1.c1ccc(-c2ccnc3c2ccc2c(-c4ccccc4)ccnc23)cc1`, -36.9% (active); as for `C=CCn1c(SCC(=O)c2ccc(Br)cc2)nnc1-c1c[nH]c2ccccc12`, 115% (inactive).

For `C#C[C@]1(O)CC[C@H]2[C@@H]3CC=C4c5sc(-c6ccc(F)cn6)nc5CC[C@]4(C)[C@H]3CC[C@@]21C`, the growth was -28.4% (active). `CC(=O)Nc1cc(F)cc(-c2ccc3[nH]cc(-c4ccccc4)c3n2)c1`: the growth was -17.5% (active). As to `O=C(CSc1nc2sc3c(c2c(=O)n1-c1ccc(Cl)cc1)CCCC3)N/N=C/c1ccc(F)cc1`, the growth was 136% (inactive). Consider `NS(=O)(=O)c1cccc(Nc2nc(SCC(=O)c3ccc(Br)cc3)nc3ccccc23)c1`, for which the growth is 89.9% (inactive). Regarding `Clc1ccc2c(NCCCn3ccnc3)c3oc4ccc(Cl)cc4c3nc2c1`, the growth was 113% (inactive). For `O=C(Nc1nc2ccc(O)cc2s1)c1cccc(C(F)(F)F)c1`, the growth is 57.2% (inactive). Regarding `CSc1ccc2c(c1)N(C(=O)/C(C#N)=C/c1c[nH]c3ccccc13)c1ccccc1S2`, the growth is 35.6% (inactive). Turning to `O=C1/C(=C/C2=Cc3ccccc3OC2)SC(=S)N1c1ccc(F)cc1`, the growth was 120% (inactive). `O=[N+]([O-])c1ccc(O)c2ncccc12`: the growth was 78.3% (inactive).

With `O=C1[C@H]2Cc3c([nH]c4ccccc34)[C@@H](c3ccc(Br)cc3)N2C(=O)CN1C1CCN(Cc2ccccc2)CC1`, the growth was 28.8% (inactive). As for `Cc1cccc2sc(/N=C(\N)C(Cl)(Cl)Cl)nc12`, the figure is 118% (inactive); as for `O=C(c1ccc(O)cc1)C1[C@H](c2ccc(Cl)cc2)[C@@H](c2ccccc2)NC12C(=O)Nc1ccc(Cl)cc12` (stereo not given in full), 57% (inactive).
